Source: PubChem BioAssay
Sampled rows, rich in hits. Any-hit rate of the full collection: about 3.6%.
HSF1 activator – HSF-1 activators, primary screen, NIH3T3-HGL cells, MG132 stress, luminescence, single point | activation, % at 9 µM | NIH3T3-HGL HSF-1 luciferase reporter, 8 h; 100% = twice DMSO control signal | 1.7% of 300,000 active | AID 504408, 2011;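 active means mean replicate activation of at least 50% with a set share of replicates each reaching 50%; inconclusive means only one of those two conditions met; inactive means mean below 50% and too few replicates reaching it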;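 further: 0% = median of the neutral control wells and 100% = twice that signal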
EBV LMP1 NFkB – EBV LMP1-driven NF-kappaB luciferase reporter inhibitors, primary screen, cell-based, luminescence, single point; inhibition, % at 12.5 µM; AID 504558, 2011; LMP1-induced NF-kappaB luciferase reporter cells; 0.69% of 350,000 active; in the data active means inhibition above about 41%; inconclusive means no clear call, values can overlap the other calls;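 further: 0% = neutral control wells and 100% = reference inhibitor control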
TROY NFkB inh – inhibitors of TROY-driven NF-kB signaling, primary screen, Q293 LMP1-TROYcd cells, NF-kB luciferase, uHTS | Q293 LMP1-TROYcd NF-kB luciferase reporter, 4 h | inhibition, % at 10 µM | 0.98% of 360,000 active;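 active means compounds whose plate-normalised and pattern-corrected inhibition of the luciferase reporter signal at the single screening dose is 50% or more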
TWEAK-Fn14 inh – inhibitors of TWEAK-Fn14 signaling, primary screen, luciferase reporter cells, uHTS; TWEAK-stimulated Fn14 reporter cells, luciferase luminescence, 8 h; inhibition, % at 10 µM; 2% of 360,000 active; AID 1159606, 2016; in the data active means inhibition above about 50%
HSF1 inhib – HSF1 inhibitors in luciferase reporter cells, primary screen, cell-based, NIH3T3, luminescence; NIH3T3-HGL HSE-luciferase, MG132-induced, luminescence 8 h; active compounds read low; activity change, negative = inhibition, % at 7.5 µM (by protocol); 0.77% of 300,000 active; AID 2098, 2009;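 active means more than half of replicate wells show activity change below -50%, luminescence cut by over half; inconclusive means some wells, but at most half, below -50%; inactive means no replicate well below -50%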;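 further: luciferase reports HSF-1 transcriptional activity via heat shock element; 0% = median of DMSO wells and -100% = zero luminescence signal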
LGR2 antag – inhibitors of bursicon-induced LGR2 CRE-luciferase signal, primary screen, cell-based, HEK293, CRE-luciferase reporter, bursicon stimulation; Drosophila bursicon receptor LGR2 (rickets); bursicon-stimulated, 4 h; inhibition, % at 9.99 µM; 0.35% of 380,000 active; AID 720647, 2013;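 active means drop in luminescence signal, shown as inhibition above about 50% in the replicate tests, limit read from the data, passing the limit was not always enough; inconclusive means probably only some replicates passing the limit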;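 further: agonist challenge used bursicon conditioned medium at about half maximal strength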
* marks the source's active call; other numbers are inactive results; u = inconclusive; x = not tested or not shown.

SMILES	HSF1 activator	EBV LMP1 NFkB	TROY NFkB inh	TWEAK-Fn14 inh	HSF1 inhib	LGR2 antag
CCOC(=O)C1CCCN(C(=O)Cn2cccc2C(=O)c2ccccc2)C1 (stereo unspecified)	4.8	9.5	29.7	98.6*	-1.0	x
C1CCC(n2nnnc2CN2CCN(C3CCCC3)CC2)CC1	-4.7	-3.1	1.9	-1.3	0.2	x
O=[N+]([O-])c1cc(Cl)ccc1-c1nc(-c2ccncc2)no1	19.6	-7.2	-53.1	-16.5	10.4	-27.3
COc1cccc(N2CCN(C(=S)Nc3ccc(F)cc3)CC2)c1	-1.9	5.7	-0.4	-9.5	-2.7	0.9
CC(C)(C)NC(=O)C(c1ccncc1)N(Cc1ccco1)C(=O)c1ccc(-c2ccccc2)[nH]1 (stereo unspecified)	137.9*	-7.7	-27.2	-4.5	101.9	-45.4
COc1ccc(Cn2c(N)c(C#N)c3nc4ccccc4nc32)cc1	19.3	-26.8	18.9	33.3	19.9	-2.1
C=CCOc1c(Br)cc(/C=N/Nc2ccc(C(=O)O)cc2)cc1OCC	-52.9	-7.0	30.9	11.4	-52.6*	x
O=C(O)c1ccc(N/N=C/c2ccc(-c3ccccc3)cc2)cc1	8.1	-104.4	-45.4	8.9	-8.9	-5.1
COc1ccc([N+](=O)[O-])cc1/C=N/NC(=O)Cc1ccccc1	3.3	5.3	8.4	-3.0	-1.8	x
Cc1ccc2[nH]c(C(=O)O)c(-c3ccccc3)c2c1	7.7	-4.3	-3.5	1.9	-4.2	x
Nc1cc(=O)[nH]c(SCC(=O)N2N=C(c3ccc(Cl)cc3)CC2c2ccco2)n1 (stereo unspecified)	11.6	-8.1	-26.6	0.8	9.4	-11.0
CCCCC(=O)NC(c1ccc(Cl)cc1)c1ccc2cccnc2c1O (stereo unspecified)	-27.8	67.1*	14.8	5.6	-29.5	47.8
CCn1c(SCC(=O)c2ccc(C)cc2)nnc1-c1ccoc1C	26.0	-6.7	-3.5	-31.1	-3.6	x
O=C(COC(=O)c1ccccc1NCCO)NCC1CCCCC1	x	15.8	23.7	50.1*	x	-28.0
COc1ccc(CCNc2oc(COc3ccccc3Cl)nc2C#N)cc1OC	12.2	10.8	51.7*	43.4	12.2	-5.2
Cc1c(C(=O)NCc2ccc(Cl)c(Cl)c2)sc(=O)n1Cc1ccc(S(=O)(=O)N(C)C)cc1	x	x	39.0	66.8*	x	-6.6
CCCC(=O)OCCNc1cc(Sc2nccn2C)c2nonc2c1[N+](=O)[O-]	290.4*	9.8	17.6	42.2	233.9	42.5
CCOC(=O)CSc1nc2cccnc2n1-c1ccc(F)cc1	-8.5	-0.8	60.7*	6.4	2.7	x
CO[C@@H]1CN(C)C(=O)c2cc(NC(=O)c3ccccc3)ccc2OC[C@H](C)N(C)C[C@@H]1C	x	x	x	x	x	-10.4
COc1cccc(C(=O)Nc2ccc3c(c2)C(=O)N(C)C[C@@H](OC)[C@@H](C)CN(CC2CC2)[C@@H](C)CO3)c1	x	x	x	x	x	-7.7
CC1Cc2ccccc2N1C(=O)COC(=O)c1cccc(Br)c1 (stereo unspecified)	x	-4.5	-17.5	5.0	x	-1.1
COC(=O)[C@@]1(C)[C@H]2C(=O)N(Cc3ccccc3)C(=O)[C@H]2[C@H]2CN=C(SCc3ccc(Cl)cc3)N21	x	69.9*	13.4	6.1	x	-2.2
CO[C@H]1CN(C)C(=O)c2ccc(NS(=O)(=O)c3cn(C)cn3)cc2OC[C@H](C)NC[C@@H]1C	x	x	x	x	x	1.1
C=C1CC(COc2ccc3c(C)c(Cl)c(=O)oc3c2)(c2ccccc2)OC1=O (stereo unspecified)	x	1.0	76.4*	83.5*	x	49.3*
Cc1ccc(N2C(=O)C3CC(c4ccccc4)=C4C5C=CC(C6C(=O)N(c7ccc(C)cc7)C(=O)C56)C4C3C2=O)cc1 (stereo unspecified)	12.2	1.9	5.9	19.2	5.8	29.8
SMILES	HSF1 activator	EBV LMP1 NFkB	TROY NFkB inh	TWEAK-Fn14 inh	HSF1 inhib	LGR2 antag
Oc1cc(NCc2ccc(Cl)cc2)cc2cccnc12	x	46.6*	-27.9	-8.6	x	-5.1
CCN(CC)S(=O)(=O)c1ccc(N/N=C/c2ccc(O)cc2O)nc1	-8.7	57.0*	25.4	-1.4	2.4	43.1
O=C(Nc1nc(-c2ccccn2)cs1)c1cc2ccccc2o1	-2.5	18.8	34.8	20.7	-7.0	-3.4
CCOC(=O)N1CCN(C(=O)c2ccc3oc(CCCc4ccccc4)nc3c2)CC1	61.3*	-6.7	-25.9	-21.9	23.0	-68.4
CCC(=O)Nc1ccccc1C(=O)OCC(=O)c1ccccc1	79.4*	-15.7	-33.7	8.7	34.9	x
CN1C(=O)c2cc(NC(=O)c3ccc(Cl)cc3)ccc2OC[C@@H]2O[C@@H](CC(=O)O)CC[C@@H]21	x	x	x	x	x	17.3
COC(=O)C1=C(C)N(Cc2ccc(C(F)(F)F)cc2)C(=NCc2ccccc2)NC1c1cccc(Cl)c1 (stereo unspecified)	x	x	x	x	x	53.0*
CCc1ccc(C2=NN(S(C)(=O)=O)C(c3cccs3)C2)cc1 (stereo unspecified)	70.3*	-47.8	-19.4	34.0	47.9	x
COc1ccc(-c2csc3ncnc(Cl)c23)cc1	-1.0	5.1	-2.9	12.7	7.5	-0.4
O=[N+]([O-])c1ccc(NN=Cc2ccccc2O)nc1	x	1.6	-30.1	13.9	x	-44.3
COc1ccc(Nc2cc(C)nc3ccc(C)cc23)cc1	x	4.6	-12.2	-22.6	x	7.0
O=C(NCC1CC1)[C@H]1[C@H](CO)[C@H]2Cn3c(cccc3=O)[C@@H]1N2C(=O)c1cccnc1	x	x	x	x	x	-1.4
CC(C)c1ccc(OCC(=O)N2CCCCCC2)c(Br)c1	101.1*	-14.9	-42.3	-17.4	60.8	-44.7
CCOc1ccc(N2CSC(=S)N(c3ccc(OCC)cc3)C2)cc1	-70.9	3.6	-6.4	11.3	-64.7*	19.1
COc1ccc(C=NNc2nc3ccccc3s2)cc1	x	u	57.4*	78.1*	x	77.7*
N#Cc1ccccc1CSc1nnc(-c2ccncc2)o1	59.9*	-7.8	-30.3	8.0	25.0	-26.8
C[C@@H](NC(=O)C[C@H]1C[C@@H]2c3cc(NS(C)(=O)=O)ccc3O[C@@H]2[C@@H](CO)O1)c1ccccc1	x	x	x	x	x	-19.0
COc1ccc2c3c(n(C)c2c1)[C@H](CO)N(S(=O)(=O)c1ccc(C)cc1)CC31CN(S(=O)(=O)c2ccc(C)cc2)C1	x	x	x	x	x	-22.1
Cc1ccc(S(=O)(=O)N(C)C[C@@H]2Oc3ccc(NC(=O)CCN4CCOCC4)cc3C(=O)N([C@H](C)CO)C[C@H]2C)cc1	x	x	x	x	x	0.4
Cc1ccc(S(=O)(=O)NCC[C@H]2CC[C@@H](NC(=O)CCN3CCCCC3)[C@@H](CO)O2)cc1	x	x	x	x	x	-0.8
COc1cccc(Nc2ncnc3ccc(Br)cc23)c1	x	26.6	35.1	62.8*	x	13.4
